# Experimental data reported in PubChem BioAssay (NCATS).
# Results filed as inconclusive are left out. A number with no mark means an inactive call. Calls follow the shape of the dose curve; as a rule, active = well fitted inhibition curve with a large enough effect; inconclusive = small, poorly fitted or top-dose-only effect; inactive = no such curve, though single readings can be large or run the other way.
# Target: Rap guanine nucleotide exchange factor 3 (Homo sapiens) (UniProt O95398)
# Assay: Counterscreen qHTS for antagonist of cAMP-regulated guanine nucleotide exchange factor 3 (EPAC1) (AID 1645888);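 also: fluorescence loss as bound BODIPY-GDP is released from Rap1B; % of control where 0% means no effect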
# Conditions: Rap1B-BODIPY-GDP nucleotide exchange, fluorescence; series mostly up to 154 µM; activity change, negative = inhibition: at the top concentration
# In short: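 Rap1B-BODIPY-GDP 250 nM + GDP 50 uM; cpds 7-pt, final 9.74 nM–152 uM (activator mode) or from 7.32 nM upwards (inhibitor mode); RT; FI 480/540 nm at 5 and 30 min, then ± cAMP, reread.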
# Rap guanine nucleotide exchange factor 3 (Homo sapiens), sequence (O95398 whole entry, looked up): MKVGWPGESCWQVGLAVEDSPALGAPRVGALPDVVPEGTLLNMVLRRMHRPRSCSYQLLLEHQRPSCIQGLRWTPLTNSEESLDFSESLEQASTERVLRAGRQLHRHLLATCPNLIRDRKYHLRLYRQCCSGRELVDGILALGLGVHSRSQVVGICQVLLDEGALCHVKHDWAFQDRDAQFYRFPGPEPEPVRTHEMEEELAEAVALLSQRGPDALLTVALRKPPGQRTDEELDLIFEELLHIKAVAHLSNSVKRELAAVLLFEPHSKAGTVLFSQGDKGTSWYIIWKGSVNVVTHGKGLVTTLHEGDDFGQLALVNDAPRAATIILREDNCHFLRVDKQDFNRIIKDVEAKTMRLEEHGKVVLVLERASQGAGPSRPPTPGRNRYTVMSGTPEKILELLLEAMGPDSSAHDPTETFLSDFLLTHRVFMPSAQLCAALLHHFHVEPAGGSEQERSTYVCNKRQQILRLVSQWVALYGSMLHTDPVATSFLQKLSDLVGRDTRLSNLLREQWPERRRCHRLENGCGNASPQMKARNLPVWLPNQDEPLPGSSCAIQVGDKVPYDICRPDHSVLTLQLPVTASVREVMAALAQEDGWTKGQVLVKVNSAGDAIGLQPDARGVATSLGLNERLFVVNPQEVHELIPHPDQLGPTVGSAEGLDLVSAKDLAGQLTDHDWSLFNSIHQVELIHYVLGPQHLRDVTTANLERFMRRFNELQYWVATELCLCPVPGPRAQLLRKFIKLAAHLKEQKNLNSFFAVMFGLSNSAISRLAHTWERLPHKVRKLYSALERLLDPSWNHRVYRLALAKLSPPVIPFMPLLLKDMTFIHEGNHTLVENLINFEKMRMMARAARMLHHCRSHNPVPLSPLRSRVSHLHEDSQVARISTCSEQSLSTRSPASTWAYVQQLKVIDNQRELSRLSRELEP
row,SMILES,"activity change, negative = inhibition"
1,COc1cn(-c2ccccc2)nc1C(=O)Nc1ccc(C)cc1Cl,5.79%
2,Cc1cccc(Nc2nnc(SC/C(O)=C(\C#N)c3nc4ccccc4[nH]3)s2)c1,-0.416%
3,COc1ccc(-n2c(NC(=O)c3ccco3)c(C#N)c3nc4ccccc4nc32)cc1,-23.2%
4,COc1ccc(OC)c(CNC(=O)CCCc2cn(C)c3ccccc23)c1,3.05%
5,N#CCCN(CCC#N)S(=O)(=O)c1ccc(C(=O)Nc2nnc(C3=COCCO3)o2)cc1,17.3%
6,O=C1C(Cl)=C(NCCc2ccccc2)C(=O)c2ccccc21,13.2%
7,CN(CCOc1ccc(Br)cc1)C(=O)CNC(=O)c1ccc2ccccc2c1,-17.3% [at 30.8 µM]
8,Oc1c(Br)cc(Br)cc1CNc1cccc2cccnc12,14.9%
9,Cc1ccc(-c2nc3c(c(=O)[nH]c(=O)n3Cc3ccccc3)n2C)o1,6.36%
10,O=C(Nc1c(-c2ccc3c(c2)OCO3)[nH][nH]c1=O)c1ccccc1,-22.2%
11,Cc1cccc(Cn2c(COc3ccccc3)nc3ccccc32)c1,7.46%
12,Cc1ccc(C)c(N2CCN(C(=O)c3ccc4c(=O)n5c(nc4c3)CCCCC5)CC2)c1,-18% [at 30.8 µM]
13,CCN(CCCNC(=O)c1cc2cc3ccc(OC)cc3nc2s1)c1cccc(C)c1,10.5%
14,CCc1nc(Oc2cccc(F)c2)c2oc3ccccc3c2n1,21.7%
15,CC(c1nc2ccccc2n1Cc1ccccc1)n1c(-c2cnccn2)nc2ccccc21 (configuration not stated),5.1%
16,O=C(Nc1ccccc1C(=O)O)c1cccc(NC(=O)c2ccc(Br)o2)c1,-5.74%
17,Cc1ccn2c(=O)nc(SCC(=O)Nc3ccc4c(c3)OCO4)nc2c1,13.6%
